An excerpt weighted towards active compounds, which were near 9.9% of everything screened.
MCF10A rerep: A quantitative high throughput screen for small molecules that induce DNA re-replication in MCF 10a normal breast cells. MCF 10A DNA re-replication, Hoechst nuclear intensity, 48 h. 350,000 tested, 2.9% active. Potency, µM (highest dose often 46.1 µM), for inactives: at the top dose activity, positive = re-replication, hits mostly activators; further: potency means the concentration at half of the fitted maximal effect; % of control where 0% means no effect; nearly all actives have a fitted effect of over 50% in size
IL-1B inflam inh: qHTS for Inhibitors of Inflammasome Signaling: IL-1-beta AlphaLISA Primary Screen; THP-1 LPS/ATP IL-1B secretion, AlphaLISA, 16 h; hits give low values; activity change, % at 57.5 µM; 360,000 tested, 4.7% active; in the data active means activity change below about -50%; inconclusive means mostly about -30% to -49%; further: on the % scale 0 is the no-effect control and ±100 the full control effect
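Secreted IL-1B measured by AlphaLISA bead assay after 16 h compound exposure of THP-1 cells; compounds (final up to 57.5 uM) added 1 h before LPS (250 ng/mL) and ATP (1.25 mM) stimulation; lower signal means less secretion.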
SW480 rereplic: A quantitative high throughput screen for small molecules that induce DNA re-replication in SW480 colon adenocarcinoma cells; SW480 DNA re-replication, Hoechst DNA content imaging, 48 h; Potency, µM (titrated, usually from 46.1 µM), for inactives: at the highest dose re-replication activation, usual class: activators; 340,000 tested, 1.8% active; further: potency means the concentration at half of the fitted maximal effect; % of control where 0% means no effect; nearly all actives have a fitted effect of over 55% in size
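Readout is total intensity of Hoechst-stained nuclei, excited at 405 nm and collected at 500-530 nm. Compound treatment lasted 48 hr at 37 C in 5% CO2 before staining.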
KB-3-1 tox: qHTS assay for MDR1-selective chemotherapeutics: Primary screen using the parental adenocarcinoma cell KB-3-1 | 400,000 tested, 1.4% active | KB-3-1 viability, CellTiter-Glo ATP luminescence, 72 h | Potency, µM (top dose mostly 46.1 µM), most hits filed as cytotoxic | AID 1347075, 2019; further: potency means the concentration at half of the fitted maximal effect; on the % scale 0 is the no-effect control and ±100 the full control effect; nearly all actives have a fitted effect of over 60% in size
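72 h, 37 °C compound treatment of KB-3-1 parental cells; CellTiter-Glo added, 10 min, luminescence read. Data corrected against DMSO-only plates and normalized before curve fitting.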
KB-V1 cytotox: qHTS assay for MDR1-selective chemotherapeutics: Primary screen using the drug-selected MDR subline cells KB-V1; KB-V1 MDR cells viability, CellTiter-Glo, 72 h; Potency, µM (doses to about 46.1 µM), usual class: cytotoxic; 400,000 tested, 3.4% active; further: potency means the concentration at half of the fitted maximal effect; on the % scale 0 is the no-effect control and ±100 the full control effect; nearly all actives have a fitted effect of over 60% in size
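KB-V1 MDR subline cells in DMEM (phenol-red free, 10% FBS) exposed to compounds in qHTS concentration series for 72 h at 37 degrees C. Viability read by CellTiter-Glo luminescence; concentration-effect curves fitted after normalization and correction.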
Starred values were filed as active, the others as inactive. Unless noted, the call rests on the fitted dose curve; in most records, active means well fitted curve in the direction sought with a large enough effect; inconclusive means small, poorly fitted or top-dose-only effect, or another doubt; inactive means no such curve, though single readings can be large; an effect the other way counts as inactive or inconclusive.

Results for COC(=O)COc1cccc2c(=O)n(CC(=O)N3CCC(C)CC3)ccc12 ?
MCF10A rerep: 9%; IL-1B inflam inh: -61*; SW480 rereplic: -19%; KB-3-1 tox: inactive; KB-V1 cytotox: inactive

Results for CC(=O)Nc1ccc(NC(=O)C2CC(=O)Nc3nc4ccccc4n32)cc1 (centres undefined) ?
MCF10A rerep: -17%; IL-1B inflam inh: -4; SW480 rereplic: -7%; KB-3-1 tox: inactive; KB-V1 cytotox: inactive

Results for O=Nc1nc2ncccn2c1-c1ccccc1 ?
MCF10A rerep: 13µM*; IL-1B inflam inh: -84*; SW480 rereplic: 9.2µM*; KB-3-1 tox: inactive; KB-V1 cytotox: inconclusive

What do the screens show for `O=C(NNC(=O)C1CC1)c1ccccc1[N+](=O)[O-]`?
MCF10A rerep: 6%; IL-1B inflam inh: -4; SW480 rereplic: -3%; KB-3-1 tox: inactive; KB-V1 cytotox: inactive

What do the screens show for `CCN(CC)CCN1C(=O)c2cccc3cc(N)cc(c23)C1=O`?
MCF10A rerep: 22%; IL-1B inflam inh: -78*; SW480 rereplic: inconclusive; KB-3-1 tox: inconclusive; KB-V1 cytotox: inconclusive

How did CC(C)c1cc(C(C)C)c(S(=O)(=O)N2c3ccccc3[C@@]3(Br)C[C@H]4C(=O)N[C@@H](Cc5ccccc5)C(=O)N4[C@@H]23)c(C(C)C)c1 do in these assays?
MCF10A rerep: -28%; IL-1B inflam inh: -18; SW480 rereplic: inconclusive; KB-3-1 tox: 16µM*; KB-V1 cytotox: inconclusive

Results for O=C(CSc1ccc(-c2ccccn2)nn1)N1CCCC1 ?
MCF10A rerep: 3%; IL-1B inflam inh: 2; SW480 rereplic: -3%; KB-3-1 tox: inactive; KB-V1 cytotox: inconclusive

Results for Cc1cccc(NC(=O)Nc2ccc(Oc3c(F)c(F)c(F)c(F)c3F)cc2)c1 ?
MCF10A rerep: 0%; IL-1B inflam inh: 24; SW480 rereplic: -2%; KB-3-1 tox: inactive; KB-V1 cytotox: inactive

What do the screens show for `CCOC(=O)C1CCCN(C(=O)CN2C(=O)/C(=C/c3ccc(OC)cc3)Oc3ccccc32)C1` (centres undefined)?
MCF10A rerep: inconclusive; IL-1B inflam inh: -20; SW480 rereplic: 5%; KB-3-1 tox: inactive; KB-V1 cytotox: 16µM*

How did Cc1nn(Cc2ccc(F)cc2)c2sc(C(=O)Nc3nccs3)cc12 do in these assays?
MCF10A rerep: inconclusive; IL-1B inflam inh: 20; SW480 rereplic: 1%; KB-3-1 tox: inactive; KB-V1 cytotox: inactive

What do the screens show for `CCCCCCCCCCCCCCCCCCCCCC(=O)Nc1ccn([C@@H]2O[C@H](CO)[C@@H](O)[C@@H]2O)c(=O)n1`?
MCF10A rerep: 8%; SW480 rereplic: inconclusive

Results for Cc1ccc(C)c(S(=O)(=O)N2CCCOC2CNC(=O)C(=O)NCc2ccccn2)c1 (centres undefined) ?
MCF10A rerep: 0%; IL-1B inflam inh: 1; SW480 rereplic: 1%; KB-3-1 tox: inactive; KB-V1 cytotox: inconclusive

How did CN(C)CCn1c(SCc2ccccc2C#N)nc2c(sc3ccccc32)c1=O do in these assays?
MCF10A rerep: 2%; IL-1B inflam inh: -6; SW480 rereplic: -11%; KB-3-1 tox: inactive; KB-V1 cytotox: inactive

How did CCc1ccc(CNC(=O)C(=O)NCCc2ccc(OC)c(OC)c2)cc1 do in these assays?
MCF10A rerep: -3%; IL-1B inflam inh: 61; SW480 rereplic: 3%; KB-3-1 tox: inactive; KB-V1 cytotox: inactive

How did Clc1cccc(/C(Cc2nc3ccccc3[nH]2)=N\Nc2ccccc2)c1 do in these assays?
MCF10A rerep: inconclusive; IL-1B inflam inh: -78*; SW480 rereplic: inconclusive; KB-3-1 tox: inactive; KB-V1 cytotox: inactive

How did Cc1ccc2[nH]c(=O)c(CN(Cc3ccco3)C(=O)c3ccncc3)cc2c1 do in these assays?
MCF10A rerep: inconclusive; IL-1B inflam inh: 18; SW480 rereplic: inconclusive; KB-3-1 tox: 12µM*; KB-V1 cytotox: inconclusive

Results for COc1ccc(CNCc2ccc3ccccc3c2)c(OC)c1 ?
MCF10A rerep: 1%; IL-1B inflam inh: -68*; SW480 rereplic: -10%; KB-3-1 tox: inactive; KB-V1 cytotox: inactive

From PubChem BioAssay
